CYP2C9 activ: CYP2C9 (human) activation; 96,000 tested, 1.4% active; P11712; recombinant CYP2C9, luciferin-H conversion, luminescence; active compounds read high; factor 1 = untreated enzyme, 0 = blocked; activation factor at 5 µM;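 active = activation factor of 2 or more for CYP2C9 at a 5 µM dose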;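 note: 0 = sulfaphenazole-blocked wells and 1 = vehicle-only wells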
Target sequence (P11712 whole entry, looked up): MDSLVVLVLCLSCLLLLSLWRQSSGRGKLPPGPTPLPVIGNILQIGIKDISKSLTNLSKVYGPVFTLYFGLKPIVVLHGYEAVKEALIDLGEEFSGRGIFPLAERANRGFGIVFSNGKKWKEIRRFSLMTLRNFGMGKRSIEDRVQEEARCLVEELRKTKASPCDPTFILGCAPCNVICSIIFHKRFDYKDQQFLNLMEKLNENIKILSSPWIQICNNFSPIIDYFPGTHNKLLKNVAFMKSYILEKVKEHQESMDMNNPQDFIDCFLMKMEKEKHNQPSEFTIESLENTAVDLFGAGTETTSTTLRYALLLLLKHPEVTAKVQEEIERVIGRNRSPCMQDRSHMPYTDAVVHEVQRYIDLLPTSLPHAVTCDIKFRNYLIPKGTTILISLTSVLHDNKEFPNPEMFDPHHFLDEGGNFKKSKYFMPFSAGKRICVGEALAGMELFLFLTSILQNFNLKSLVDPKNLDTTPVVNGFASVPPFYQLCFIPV
CYP2C19 inh: blocks human cytochrome P450 2C19; P33261; CYP2C19 Supersomes, luciferin-H EGE luminescence, 30 min; inhibition, % at 5 µM; 96,000 tested, 21% active;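 active = CYP2C19 inhibition above a set limit at 5 µM in the primary screen, cut at about 50% in these data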;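 note: plate controls were negative control wells for no effect and 2.5 mM tranylcypromine positive control for full effect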
CYP2C9 inh: human CYP2C9 inhibition; 96,000 tested, 20% active; CYP2C9 Supersomes, luciferin-H conversion, luminescence; AID 777; inhibition, % at 5 µM;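 active = blocking of liver enzyme CYP2C9 beyond about 50% at 5 µM, limit read from the data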
F-actin modifier: cytoskeleton assembly modification | 91,000 tested, 0.18% active | AID 836 | HUVEC TNFa F-actin phalloidin imaging, high content | inhibition, % at 2 µM;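 active = inhibition above the batch mean plus 3 SD and confirmed as a hit by visual image inspection, cut at about 30% in these data, passing the limit was not always enough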
E-sel TNF inh: blocks E-selectin expression induced by TNF alpha; HUVEC TNFa-induced E-selectin immunofluorescence, high content; inhibition, % at 2 µM; 120,000 tested, 0.71% active; AID 1246;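 active = inhibition above the batch mean plus 3 SD, and confirmed as a hit on visual image review, cut at about 43% in these data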;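 note: 0% = TNF-stimulated DMSO wells and 100% = unstimulated control wells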
CYP2C19 activ: increases human CYP2C19 enzyme activity. P33261. recombinant CYP2C19, luciferin-H EGE luminescence; active compounds read high; 0 = fully inhibited enzyme, 1 = untreated enzyme. activation factor at 5 µM. 96,000 tested, under 10 active;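 active = activation factor of at least 2 at 5 µM in the primary screen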;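 note: 0 = wells with 2.5 mM tranylcypromine and 1 = vehicle-only wells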
* marks the source's active call; other numbers are inactive results; x = not tested or not shown. Shown are actives, neighbours in structure and some others; about 22% of the full set was active somewhere.

SMILES	CYP2C9 activ	CYP2C19 inh	CYP2C9 inh	F-actin modifier	E-sel TNF inh	CYP2C19 activ
Cc1ccc(/C(O)=C2/C(=O)C(=O)N(Cc3cccnc3)C2c2ccccn2)cc1 (stereo not drawn)	0.1	66*	90*	3	-2	0.3
COC(=O)CSc1nc2c(c(-c3ccco3)c1C#N)CCCC2	1.3	11	-30	-61	1	0.9
O=[N+]([O-])c1ccc(N2CCN(S(=O)(=O)c3ccc(Cl)cc3)CC2)cc1NCc1cccnc1	0.5	5	53*	-3	0	1
Cc1nc2ccccc2n1/C(=N\S(=O)(=O)c1ccccc1)c1ccccc1	x	x	x	x	11	x
COc1cc2c(cc1OC)CN(Cc1cc(=O)oc3c(C)c(C)ccc13)CC2	x	x	x	x	42	x
CC1=C(C(=O)OCc2ccccc2)C(c2ccc(C)o2)C2=C(CCCC2=O)N1 (stereo not drawn)	0.3	69*	70*	x	x	0.3
CC(=O)c1ccc(NC(=O)C2CCCN2S(=O)(=O)c2ccc(C)cc2)cc1 (stereo not drawn)	0.6	44	35	x	-42	0.6
CC(Oc1ccc(Cl)cc1)C(=O)NCCCn1ccnc1 (stereo not drawn)	0.1	100*	89*	x	17	0
CCOC(=O)C1CCN(C(=O)CSc2cc(=O)n(CC)c3ccccc23)CC1	0.8	60*	20	-11	-9	0.4
COc1ccc(-c2nc3cnccn3c2Nc2ccc(C)cc2)cc1	0.2	75*	80*	-5	x	0.2
O=C(Nn1cnnc1)C1CCCN1S(=O)(=O)c1ccc(F)cc1 (stereo not drawn)	0.9	28	12	-3	1	0.7
O=C(Cn1ncc2c(=O)oc3ccccc3c21)Nc1nc2ccccc2s1	0.5	12	51*	-6	8	0.9
Cc1nn(-c2ccccc2)c2sc(C(=O)OCC(=O)N3CCCCC3)cc12	1	-2	-5	x	x	1
O=C(c1cccs1)N1CCC(c2ccccc2)C1 (stereo not drawn)	0.2	98*	81*	12	-9	0
COc1ccc(CCNC(=O)C2CCN(S(=O)(=O)N3CCC4(CC3)OCCO4)CC2)cc1OC	x	x	x	x	-12	x
CCOC(=O)c1c(C)[nH]c(C)c1-c1ccccc1OC	0.6	67*	40	4	14	0.3
O=C(C(Cc1ccccc1)n1cccc1)N1CCCCC1 (stereo not drawn)	1.1	45	-6	13	7	0.6
C=CCn1c(SCCOc2ccc(OC)cc2)nnc1C(C)NC(=O)c1ccc(OC)cc1 (stereo not drawn)	0.6	9	37	-25	11	0.9
CCOC(=O)c1c(NC(=O)c2cc(C(C)C)on2)sc(C(C)=O)c1C	0.8	13	23	-21	-11	0.9
COc1ccc(-c2csc(N(CCc3ccc(OC)c(OC)c3)C(=O)COc3ccccc3)n2)cc1	0.3	38	68*	-4	-8	0.6
CCc1nnc(NC(=O)CSc2nc3ccccc3o2)s1	0.4	2	59*	-4	-11	1
O=C(CCC(=O)c1cccs1)OCC(=O)N1CCN(S(=O)(=O)c2ccccc2)CC1	0.9	1	13	7	x	1
Cc1ccc(CC2CC(=O)N(CCc3ccc4c(c3)OCO4)C2=O)cc1 (stereo not drawn)	0.9	10	10	8	7	0.9
Cc1ccc(Oc2ccc(OCC(=O)OC3CCS(=O)(=O)C3)cc2)cc1 (stereo not drawn)	x	x	x	4	-15	x
Cc1ccc2cc(CN(CCCN3CCOCC3)C(c3nnnn3Cc3ccco3)C(C)C)c(=O)[nH]c2c1C (stereo not drawn)	x	x	x	-11	5	x
SMILES	CYP2C9 activ	CYP2C19 inh	CYP2C9 inh	F-actin modifier	E-sel TNF inh	CYP2C19 activ
O=C(NC1CCCC1)C1c2ccccc2C(=O)N1C1CCCCC1 (stereo not drawn)	1	-11	-4	-22	-18	1.1
O=C(c1ccc2c(c1)OCO2)N1CCN(c2ccc(F)cc2)CC1	0.5	84*	49	7	-4	0.2
Cc1ccccc1C(=O)N1CCCN(C(=O)c2ccccc2C)CC1	1	58*	4	-4	-40	0.4
C=CCn1c(SCC(=O)Nc2ccc3c(c2)OCO3)nnc1-c1ccccc1	0.5	54*	52*	17	x	0.5
Cc1ccc(C)n1-c1ccc(-n2cnnn2)cc1	0.8	74*	20	-9	3	0.3
COc1ccc(/C(O)=C2/C(=O)C(=O)N(CCCN(C)C)C2c2ccc(C)o2)cc1Cl (stereo not drawn)	0.7	2	33	-34	15	1
O=C(Nc1ccccc1)c1sc2cc(C(F)(F)F)cnc2c1-c1cccs1	0.3	52*	74*	9	22	0.5
CCCCOCCCNC(=O)COc1ccccc1	0.9	30	6	x	0	0.7
O=c1c2cn[nH]c2nc(SCc2ccccc2F)n1-c1ccc(Br)cc1	x	x	x	x	4	x

Compound activity deposited in PubChem by several laboratories.
